Sampled rows, rich in hits. Any-hit rate of the full collection: about 10%.
hNpr1 antagonist: human Npr1 receptor antagonism | P16066 | HEK293 hNpr1 GloSensor cGMP, ANP-stimulated luminescence | Potency, µM (series often up to 46.3 µM), for the others: at the top dose activity change, negative = inhibition, actives largely listed as inhibitors | 76,000 tested, 1.6% active | AID 1347048; calls by dose curve; note: % is set by controls: 0 for no effect and ±100 for the full control effect; nearly all actives have a fitted effect of over 60% in size
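Compound pre-incubated 30 min at room temperature on GloSensor-loaded HEK293 cells stably carrying hNpr1 and the pGS-40F cGMP biosensor. Stimulation uses hNppA at 0.1 nM final; luminescence is taken at baseline and 20 min post-agonist.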
NIH3T3 tox: kills NIH 3T3 cells; 94,000 tested, 4.3% active; AID 1345082; Potency, µM (top dose mostly 96.7 µM), inactives show at the top dose activity change, negative = cytotoxicity, usual class: inhibitors; NIH 3T3 viability, CellTiter-Glo ATP luminescence, 48-72 h; note: % is set by controls: 0 for no effect and ±100 for the full control effect; nearly all actives have a fitted effect of over 55% in size
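Cells were seeded at 400 per well, treated with pin-transferred compound, and kept 48 or 72 hr at 37 °C before CellTiter-Glo addition and luminescence imaging of cellular ATP.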
FLuc inh-1: inhibitors of firefly (Photinus pyralis) luciferase. AID 1347043. Potency, µM (series often up to 115 µM), usual class: inhibitors. purified P. pyralis luciferase, luminescence, biochemical. 76,000 tested, 2.5% active; note: % is set by controls: 0 for no effect and ±100 for the full control effect; nearly all actives have a fitted effect of over 65% in size
Target sequence (P08659 whole entry, looked up): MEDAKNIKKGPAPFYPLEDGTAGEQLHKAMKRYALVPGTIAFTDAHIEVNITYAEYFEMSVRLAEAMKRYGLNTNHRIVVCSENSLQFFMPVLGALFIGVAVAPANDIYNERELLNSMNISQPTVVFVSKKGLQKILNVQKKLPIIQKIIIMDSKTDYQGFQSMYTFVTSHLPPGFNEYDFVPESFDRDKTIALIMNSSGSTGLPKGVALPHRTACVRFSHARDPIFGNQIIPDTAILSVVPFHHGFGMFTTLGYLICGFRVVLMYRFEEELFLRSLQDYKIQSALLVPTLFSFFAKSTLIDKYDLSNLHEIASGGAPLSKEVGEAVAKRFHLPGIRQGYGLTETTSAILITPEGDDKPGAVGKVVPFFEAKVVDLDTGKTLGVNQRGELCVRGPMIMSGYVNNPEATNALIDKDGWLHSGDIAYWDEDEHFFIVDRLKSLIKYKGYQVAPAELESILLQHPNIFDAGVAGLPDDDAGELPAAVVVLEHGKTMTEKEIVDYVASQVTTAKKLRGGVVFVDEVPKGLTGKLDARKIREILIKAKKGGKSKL
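Purified P. pyralis luciferase (10nM final) in 50mM Tris acetate pH 7.5, 10mM Mg acetate, 0.01% Tween-20, 0.05% BSA with 10uM D-luciferin and 10uM ATP. Compounds titrated qHTS. Luminescence imaged on CCD.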
HEK cytotox: cytotoxic compounds in HEK 293 cells. HEK 293 viability, ATP luminescence (CellTiter-Glo), 48-72 h. Potency, µM (series often up to 115 µM), for the others: at the top dose activity change, negative = cytotoxicity, most hits filed as inhibitors. 94,000 tested, 6.6% active; note: % is set by controls: 0 for no effect and ±100 for the full control effect; nearly all actives have a fitted effect of over 60% in size
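qHTS cytotoxicity; HEK 293, 250 cells/well; compound pinned; 48 or 72 hr, 37 degree Celsius, 5% CO2, 95% humidity; CellTiter-Glo, 10 min RT; luminescence (ATP).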
GPT2 inhibitor: GPT2 alanine aminotransferase inhibition | Recombinant GPT2, coupled pyruvate oxidase/HRP Amplex Red fluorescence | Potency, µM (series often up to 57.7 µM), without a hit: at the highest dose activity change, negative = inhibition, most hits filed as inhibitors | 100,000 tested, 0.25% active | AID 1671188; note: % is set by controls: 0 for no effect and ±100 for the full control effect; nearly all actives have a fitted effect of over 60% in size
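Inhibition is scored from Amplex Red fluorescence generated when pyruvate oxidase and HRP act on pyruvate released by GPT2. Reactions contain 10ng/uL enzyme, 250uM a-KG and 2mM L-alanine and run 30 min at room temperature.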
FLuc SDR -ATP: stabilizes firefly luciferase without ATP | shares compounds with FLuc inh-1 | Purified FLuc-C-HiBiT, Nano-Glo HiBiT luminescence, no ATP | Potency, µM (doses to about 32.7 µM), inactives show at the highest dose activation (signal gain), actives largely listed as activators | 1,300 tested, 7.8% active | AID 1963318; note: nearly all actives have a fitted effect of over 55% in size
FLuc SDR ATP: stabilizes firefly luciferase with ATP present; AID 1963319; purified FLuc-C-HiBiT + ATP, HiBiT complementation luminescence; shares compounds with FLuc inh-1; 1,300 tested, 8.7% active; Potency, µM (highest dose often 32.7 µM), for the others: at the top dose activation (gain of signal), actives largely listed as activators;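 note: signal reports ligand binding via conformational change of the enzyme rather than luciferase catalysis; % of control where 0% means no effect; nearly all actives have a fitted effect of over 55% in size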
FLuc inh-2: blocks firefly luciferase enzymatic activity; shares compounds with FLuc inh-1; 1,300 tested, 42% active; purified FLuc-C-HiBiT enzyme, luciferin luminescence; Potency, µM (titrated, usually from 32.7 µM), without a hit: at the top dose activity change, negative = inhibition, most hits filed as inhibitors; AID 1963320; note: % is set by controls: 0 for no effect and ±100 for the full control effect; nearly all actives have a fitted effect of over 70% in size
Numbers without * were called inactive; i = inactive; ? = inconclusive; / = no result shown; [ ] = another dose, or the depositor's remark. Unless noted, calls come from the whole dose curve; as a rule, active = well fitted curve in the direction sought with a large enough effect; inconclusive = small, poorly fitted or top-dose-only effect, or another doubt; inactive = no such curve, though single readings can be large; an effect the other way counts as inactive or inconclusive. Potency is the fitted concentration of half-maximal effect.

SMILES	hNpr1 antagonist	NIH3T3 tox	FLuc inh-1	HEK cytotox	GPT2 inhibitor	FLuc SDR -ATP	FLuc SDR ATP	FLuc inh-2
O=C(O)c1cccc2c1CCN2C(=O)c1ccc(F)cc1	?	?	1.3µM*	-29%	-8%	21%	1.2µM*	1.8µM*
COc1cccc(-c2nc3cc4c(cc3cc2CN2CCOCC2)OCO4)c1OC	4%	-12%	i	?	0%	/	/	/
COc1cc(C)sc1C(=O)NC1CC(c2cc(=O)[nH]c(C3CC3)n2)C1 (stereo not given)	4%	-26%	i	-2%	-2%	/	/	/
C=C1C(=O)OC2C1CCC1(C)C(O)CCC(=C)C21 (stereo not given)	/	/	/	/	-9%	/	/	/
COc1ccc(-c2nc3ccccc3s2)cc1NC(=O)c1ccccc1OC	/	/	/	/	/	18%	10%	?
COc1ccc(-c2cc3c(=O)n(CCNC(=O)c4c(F)cccc4Cl)ccn3n2)cc1	-23%	-15%	3.2µM*	?	i	?	?	?
COCCN1CCCC2(CCN(c3ccc4ccccc4n3)C2)C1=O (stereo not given)	4%	?	?	-33%	i[11.5 µM]	/	/	/
Cc1ccc(-n2ncc3c(N4CCC(Cc5ccccc5)CC4)ncnc32)cc1C	/	/	/	/	/	13%	9%	-1%
O=c1oc2ccc(F)cc2cc1-c1nc(-c2cccs2)no1	/	/	/	/	/	14%	20%	?
CCCC(=O)N1CCN(c2nc3ccc(F)cc3s2)CC1	/	/	/	/	/	25%	?	11µM*
CC1=C[C@@H](CN(C)CCO)[C@H](C(C)C)C[C@H]1Cc1nnc(-c2ccccc2)o1	-2%[70.6 µM]	?	i	?	-3%[88.5 µM]	/	/	/
O=C(Nc1ccc2c(c1)OCCO2)N1CCC(CCc2nc(C3CCOCC3)no2)CC1	/	?	/	?	i	/	/	/
COc1cccc(-c2cc(C(=O)NCc3nc(-c4ccccc4)n[nH]3)[nH]n2)c1	2%	?	14µM*	?	-2%	19%	11%	?
COc1ccc(-c2cnc(Nc3cccc(N[S+](C)(=O)[O-])c3)c3c2CCO3)cn1	0%[70.6 µM]	?	14µM*	89µM*	i	16%[49.3 µM]	12%[49.3 µM]	?
COCCNC(=O)C1CCCN(Cc2cccc(-c3cccc(C)c3)c2)C1 (stereo not given)	/	?	/	?	i	/	/	/
CN(C)c1cccc(-c2ncc3c(n2)OCCN(c2ccccc2)C3=O)c1	-30%[70.6 µM]	?	1.6µM*	?	2%[88.5 µM]	?	?	13µM*
CN(Cc1cccnc1)C1CN(S(=O)(=O)c2cn(C)cn2)C1	-4%	2%	i	8%	-29%	/	/	/
Cc1ccc(-c2nc3ccccc3s2)cc1NC(=O)c1ccc(-c2cccc(Cl)c2)o1	/	/	/	/	/	15%	11%	-15%
Clc1ccc(-c2cc3c(cn2)CN(Cc2ccncc2)CCN3)cc1	?	?	2.2µM*	89µM*	-28%[88.5 µM]	31%[49.3 µM]	?	16µM*
Cc1ccc(-c2cc3c(=O)n(CCNC(=O)c4ccc5c(c4)OCO5)ccn3n2)c(C)c1	-2%	-1%	?	3%	4%	/	/	/
Cc1ccc(NC(=O)C2CCN(C(=O)c3ncn4c3COC(c3ccc(F)cc3)C4)CC2)c(F)c1 (stereo not given)	-2%	i	13µM*	-1%	i	15%	?	?
COc1ccc(-n2nc3ccc(NC(=O)c4c(OC)cccc4OC)cc3n2)cc1	/	/	/	/	/	16%	12%	-16%
Cc1noc(C)c1[S+](=O)([O-])N1CCCC(C(=O)N2CCC(c3nc4ncccc4[nH]3)CC2)C1 (stereo not given)	/	-17%	/	-7%	-10%	/	/	/
Cc1ccc(CNC(=O)N2CC[C@H]3C(=O)NCCCCCN(Cc4cccnc4)[C@@H]3C2)cc1	1%	-1%	i	-1%	2%	/	/	/
COc1cccc(-c2cccc(COc3cnc4c(ccn4CC(=O)O)c3)c2)c1	/	/	/	/	/	7%[49.3 µM]	5%[49.3 µM]	?
SMILES	hNpr1 antagonist	NIH3T3 tox	FLuc inh-1	HEK cytotox	GPT2 inhibitor	FLuc SDR -ATP	FLuc SDR ATP	FLuc inh-2
COc1ccc(NC(=O)Nc2ccc(C)n(CC(=O)N3CCCC(C)C3)c2=O)cc1 (stereo not given)	4%	-29%	7.1µM*	-16%	4%	?	?	7.9µM*
O=C(C1CCN(CC2CC2)CC1)N1CCC(c2nc3ncccc3[nH]2)CC1	/	-3%	/	i	i	/	/	/
CCNC(=O)N[C@H]1CO[C@H]2[C@@H]1OC[C@@H]2n1cc(CN(C)Cc2ccccc2)nn1	-1%[70.6 µM]	1%[174 µM]	i	5%[172 µM]	-1%[88.5 µM]	/	/	/
CCCCOc1ccc(C(=O)Nc2ccc(-c3nc4ccccc4s3)cc2C)cc1	/	/	/	/	/	18%	10%	0%
CN1CCOc2c(C(=O)NCCc3ccccc3)cc(N3CCOCC3)cc21	0%[70.6 µM]	-26%[138 µM]	i	?	?	/	/	/
Cc1ccc(C(=O)N2CC(c3nnc(-c4ccncc4)o3)C3(CCOCC3)C2)cc1F (stereo not given)	-7%	-3%	i	-2%	-38%	/	/	/
CC(=O)N1CC2(CCCN(Cc3ccc(Cl)cc3)C2)Cc2ccccc21 (stereo not given)	/	-19%	/	?	1%	/	/	/
COc1ccc(NC(=O)c2cccc3c2CCN3C(=O)Nc2ccc(F)cc2)c(C)c1	11µM*	-13%	2.2µM*	-27%	i	13%	0.7µM*	0.56µM*
CNC(=O)c1cc(-c2cnc(OC)nc2)cc2c1OCCN2Cc1cccnc1	-1%[70.6 µM]	?	i	2%[172 µM]	i	/	/	/
O=C(c1ncoc1C1CC1)N1CCOCC(O)(CN2CCCC2)C1 (stereo not given)	1%	-16%	i	-17%	-24%	/	/	/
COc1ccccc1NC(=O)Cn1c(-c2ccc(Cl)cc2)nc(C)cc1=O	-15%	?	i	?	-27%	/	/	/
CN(C)CC(O)c1cc2n(n1)CCCN(C(=O)c1cccn1C1CC1)C2 (stereo not given)	-2%	-4%	i	-4%	i	/	/	/
O=C1OCCN1CCNc1ccc(-c2nc(-c3ccccc3F)no2)cn1	?	?	5.6µM*	45µM*	-1%	19%	19%	?
Cc1cccc(C(=O)Nc2nc3c(s2)CCCC3)c1	/	/	/	/	/	?	?	2.5µM*
FC(F)(F)c1cccc(CN2CCOC[C@H](Oc3cccnc3)C2)c1	-4%[70.6 µM]	?	i	?	-17%[88.5 µM]	/	/	/
c1ccc2sc(SSc3nc4ccccc4s3)nc2c1	/	/	/	/	4%[27.3 µM]	/	/	/

Assay outcomes (PubChem BioAssay)
